The assay addresses Torsin-1A-interacting protein 2 (Homo sapiens) (UniProt Q8NFQ8). As to the kind of experiment: small molecules binding lysate-expressed LULL1 – cell lysate, human LULL1 lysate, 635/667 nm fluorescence, primary screen (AID 1092).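 Further: probe is lysate of COS7 cells overexpressing human LULL1; score merges per-feature 667 nm fluorescence with signal-to-noise.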 The settings on record: small-molecule microarray, hLULL1 lysate binding, 635 nm fluorescence; higher = more signal.
Chain of Torsin-1A-interacting protein 2 (Homo sapiens) (Q8NFQ8 whole entry, looked up): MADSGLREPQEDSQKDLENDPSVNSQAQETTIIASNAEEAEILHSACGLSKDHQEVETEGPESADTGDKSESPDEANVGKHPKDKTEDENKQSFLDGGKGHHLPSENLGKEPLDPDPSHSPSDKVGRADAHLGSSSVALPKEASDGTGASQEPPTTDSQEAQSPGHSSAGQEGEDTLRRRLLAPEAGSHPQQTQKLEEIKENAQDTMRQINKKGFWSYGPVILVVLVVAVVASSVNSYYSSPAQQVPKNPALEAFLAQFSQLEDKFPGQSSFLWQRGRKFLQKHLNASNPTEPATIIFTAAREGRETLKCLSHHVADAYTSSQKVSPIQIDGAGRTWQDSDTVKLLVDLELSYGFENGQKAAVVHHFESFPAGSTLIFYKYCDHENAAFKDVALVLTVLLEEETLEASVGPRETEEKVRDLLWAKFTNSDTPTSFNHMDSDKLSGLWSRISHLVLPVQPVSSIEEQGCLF
`Cc1ccc(S[C@]2(C(=O)O)CC(=O)N(Cc3cc(C(F)(F)F)cc(C(F)(F)F)c3)[C@@H]2c2ccc(CO)cc2)cc1` had a composite z-score of 1.53. `CCOC(=O)[C@H]1[C@@H]2C(=O)N3CCC[C@H]3[C@H](O[Si](C(C)C)(C(C)C)C(C)C)[C@H]2C=C2CCN(S(=O)(=O)c3ccc(C)cc3)C[C@H]21`: the composite z-score amounted to 2.38. Turning to `CO[C@H]1O[C@H](CO)[C@@H](OC(=O)Nc2ccccc2-c2ccccc2)[C@H](OC(=O)Nc2ccc3c(c2)OCO3)[C@H]1OC(=O)Nc1ccc2c(c1)OCO2`, the composite z-score is 3.25. To `COc1ccccc1CN1C(=O)c2ccccc2[C@@]2(Cc3ccccc3N(CC(F)(F)F)C2=O)[C@@H]1c1ccc(CO)cc1` belongs 0.104; to `CN(C)C(=O)[C@@]1(Cc2ccccc2CN=[N+]=[N-])N=C(c2ccc(OCCCO)cc2)O[C@H]1c1ccccc1CN=[N+]=[N-]`, 2.6.

`COc1ccc(CCN2C(=O)[C@@]3(Cc4ccccc42)c2ccccc2C(=O)N(Cc2ccccc2OC)[C@H]3c2ccc(CO)cc2)cc1` registered a composite z-score of 1.66. To `O=C1C2C=CC(C(O)c3ccc(Br)cc3)N(Nc3ccccc3F)C2C(=O)N1c1ccccc1` (stereo unspecified) belongs 2.97. To `C=CCC(OC(C)=O)[C@@H]1[C@@H](N(Cc2cccc3ccccc23)C(=O)Cc2ccc(OC)cc2)c2cc(OCCCO)ccc2N1C(=O)c1ccc2ccccc2n1` (stereo partly specified) belongs 1.2; to `COC(=O)C(CC#Cc1ccc2c(c1)[C@]1(C(=O)N2)[C@H](c2ccccc2OCCO)N2[C@H](c3ccccc3)[C@H](c3ccccc3)OC(=O)[C@H]2[C@@H]1C(=O)NC[C@H](O)c1ccccc1)C(=O)OC`, 3.25; to `COc1ccc([Si](C)(C)[C@H]2[C@H](CCO)O[C@@]3(C(=O)N(Cc4cccc(N5C(=O)COc6ccccc65)c4)c4ccccc43)[C@@H]2C)cc1`, 0.795. Next, `CCCCCCc1nc(C2CC2)cc2c1[Si](C(C)C)(C(C)C)OC2`: -0.908; `C=CCNC(=O)[C@@H]1[C@H]2C(=O)O[C@H](c3ccccc3)[C@H](c3ccccc3)N2[C@H](c2ccc(O)cc2)[C@@]12C(=O)N(C(=O)OCCOC)c1ccc(C#CC3(O)CCCCCC3)cc12`: -1.28; `CC(CO)N1C(=O)[C@@H]2[C@H]3C(=O)OCC=C[C@H]3OC23C=CCN(Cc2ccccc2)C(=O)[C@@H]13` (stereo partly specified): 1.41. `[N-]=[N+]=NCc1ccccc1C[C@@]1(C(=O)NCc2ccccc2)N=C(c2ccc(OCCCO)cc2)O[C@@H]1c1ccccc1N=[N+]=[N-]` showed a composite z-score of 2.88. Next, `C=CCN1Cc2ccccc2[C@H]2OC(c3ccc(OCCCO)cc3)=N[C@@]2(CC=C)C1=O`: 3.21; `Cc1cc(C)cc(N2C(=O)CSC2c2cccc([N+](=O)[O-])c2)c1` (stereo unspecified): 2.39. `CCOc1cc(C(O)C2C=CC3C(=O)N(C)C(=O)C3N2Nc2ccccc2)ccc1O` (stereo unspecified) showed a composite z-score of 1.84. Next, `[N-]=[N+]=Nc1ccccc1C[C@]1(C(N)=O)N=C(c2ccc(OCCCO)cc2)O[C@H]1c1ccccc1N=[N+]=[N-]`: 2.89. In the case of `NC(=O)NCC#Cc1ccc2c(c1)[C@]1(C(=O)N2)[C@H](C(=O)O)[C@H]2C(=O)O[C@H](c3ccccc3)[C@H](c3ccccc3)N2[C@@H]1c1ccc(OCCO)cc1`, the composite z-score came out at 1.37.

On to `CCCCCCc1nc(C2CC2)cc2c1[Si](C(C)C)(C(C)C)O[C@H]2c1ccccc1`, for which the composite z-score is -0.624. To `COc1cc2c(cc1OC)CN(C(=O)[C@@H]1[C@H]3C(=O)O[C@H](c4ccccc4)[C@H](c4ccccc4)N3[C@H](c3ccc(OCCO)cc3)[C@@]13C(=O)Nc1ccc(C#CC4(O)CCCCCC4)cc13)CC2` belongs 3.19; to `O=C1C[C@@](C(=O)NCCN2CCOCC2)(c2ccc([N+](=O)[O-])cc2)[C@@H](c2ccc(CO)cc2I)N1C1CCCCC1`, 2.79. To `COC(=O)[C@@]1(Cc2ccc(F)cc2)[C@H]2c3cc(C(=O)N4CCCC4)n(CCc4ccc(O)c(O)c4)c3C[C@H]2CN1C(=O)c1ccccc1` belongs 3.22. Next, `CC(C)N1C(=O)C[C@@](C(=O)NCCCN(C)C)(c2ccc([N+](=O)[O-])cc2)[C@H]1c1ccc(CO)cc1`: 0.349. `COC(=O)C1=CC(CCCO)=CC(C2CC2)N(C)C=C1C(=O)OC` (stereo unspecified) came in with a composite z-score of 2.79. Turning to `COC(=O)c1c(CC[C@@H](CO)NC(=O)N2CCC[C@H]2Cn2cc(Cc3ccccc3)nn2)oc(C(C)=O)c1C(=O)OC`, the composite z-score was 3.14.

Consider `O=C(N1CCCCC1)[C@@]1(CCS(=O)(=O)c2ccccc2)COC(c2ccc(OCCCO)cc2)=N1`, for which the composite z-score turned out to be 2.84. To `CC1=C[C@@]2(CO)C(=O)[C@]3(CO3)[C@@H]1[C@H]1[C@]2(C)C=C(CO)C(=O)[C@]12CO2` belongs 0.0091; to `CCCNC(=O)[C@@]1(c2ccc([N+](=O)[O-])cc2)CC(=O)N(C2CCCCC2)[C@@H]1c1ccc(CO)cc1`, 2.8. To `NC(=O)NCC#Cc1ccc2c(c1)[C@]1(C(=O)N2)[C@H](C(=O)NC[C@H](O)c2ccccc2)[C@H]2C(=O)O[C@H](c3ccccc3)[C@H](c3ccccc3)N2[C@@H]1c1ccc(OCCO)cc1` belongs 1.21. Next, `O=C1NC(=O)C2C1C=CC(C(O)CCc1ccccc1)N2Nc1ccc(Cl)cc1Cl` (stereo unspecified): 2.73; `CCCCC=C[C@@H](NC(=O)c1ccc(-c2ccccc2)cc1)c1ccccc1`: 2.44.

Regarding `COc1ccc([Si](C)(C)[C@@H]2[C@@H](CC(=O)N(CCO)Cc3ccccc3)O[C@]3(C(=O)N(Cc4cccc(N5CCOC5=O)c4)c4ccccc43)[C@H]2C)cc1`, the composite z-score was determined as 1.96.

As to `CC(C)N1CC=CC23O[C@@H]4C=CCOC(=O)[C@@H]4[C@H]2C(=O)N(CCCO)[C@@H]3C1=O` (stereo partly specified), the composite z-score is 2.41. Next, `C=CCNC(=O)[C@H]1[C@@H]2C(=O)O[C@@H](c3ccccc3)[C@@H](c3ccccc3)N2[C@@H](c2ccc(O)cc2)[C@]12C(=O)N(C(=O)OCCOC)c1ccccc12`: 2.84; `O=C1OCC=C[C@H]2OC34C=CCN(c5ccc(Cl)cc5)C(=O)[C@H]3N(CCO)C(=O)[C@@H]4[C@@H]12` (stereo partly specified): 2.87.

Values taken from PubChem BioAssay.
